Assay results as given in PubChem BioAssay (NCATS).
Unmarked numbers belong to inactive results. The call rests on the fitted dose curve; in most records, active means well fitted activation curve with a large enough effect; inconclusive means small, poorly fitted or top-dose-only effect; inactive means no such curve, though single readings can be large or run the other way.

Molecular target: Cytochrome P450 3A4 (Homo sapiens) (UniProt P08684)
Test: qHTS Assay for Activators of Cytochrome P450 3A4 (AID 885); further: nearly all actives have a fitted effect of over 65% in size
Conditions: recombinant CYP3A4, Luciferin-PPXE luminescence, 60 min; series mostly up to 57.1 µM; activity change, positive = activation: at the top concentration
Outline: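 Steps: enzyme/substrate mix dispensed; compound added, 10 min RT; NADPH regeneration solution added, 60 min RT; luciferin detection buffer stops reaction; 20 min later luminescence measured.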

Sequence of Cytochrome P450 3A4 (Homo sapiens) (P08684 whole entry, looked up): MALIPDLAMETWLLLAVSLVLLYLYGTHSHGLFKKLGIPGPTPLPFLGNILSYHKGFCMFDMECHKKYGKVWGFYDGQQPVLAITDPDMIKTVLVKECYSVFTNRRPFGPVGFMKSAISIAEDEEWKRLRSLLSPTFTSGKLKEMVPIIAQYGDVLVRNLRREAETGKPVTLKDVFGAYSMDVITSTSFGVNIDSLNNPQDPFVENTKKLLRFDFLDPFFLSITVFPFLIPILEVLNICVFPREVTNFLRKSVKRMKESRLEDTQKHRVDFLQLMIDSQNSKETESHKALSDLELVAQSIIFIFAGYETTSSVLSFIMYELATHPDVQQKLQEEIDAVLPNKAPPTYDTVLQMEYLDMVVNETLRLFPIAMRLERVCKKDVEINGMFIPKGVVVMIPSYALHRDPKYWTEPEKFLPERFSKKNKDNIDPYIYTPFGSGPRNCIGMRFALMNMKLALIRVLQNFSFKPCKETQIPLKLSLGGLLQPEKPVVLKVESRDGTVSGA

Row | SMILES | activity change, positive = activation
1 | C#CCCCO/N=C1/C[C@@H](O)[C@@H](O)[C@@H]2[C@@H]3C(=O)N(CCC(=O)OCC)C(=O)[C@H]3CC[C@@H]12 | -45.7% [at 11.4 µM]
2 | C/C(CCN1CCCc2nc(C)c(C)cc21)=N\O[C@@H](C)c1cc(-c2c(C)cc(C)cc2C)no1 | -56.9% [at 11.4 µM]
3 | CC(C)CO/N=C1/C[C@@H](O)[C@@H](O)[C@@H]2[C@@H]3C(=O)N([C@@H](C)c4ccccc4)C(=O)[C@H]3CC[C@H]12 | -46.1% [at 11.4 µM]
4 | COc1ccc(COC(=O)N/N=C2/C[C@@H](O)[C@@H](O)[C@@H]3[C@@H]4C(=O)N([C@@H](C)c5ccccc5)C(=O)[C@H]4CC[C@@H]23)cc1 | -39.8% [at 11.4 µM]
5 | CCc1cc2c(nc1CC)CCN(CC/C(C)=N/OC[C@H]1O[C@H](c3ccccc3)C=C[C@@H]1Oc1ccc(OC)cc1)C2 | -51.8% [at 11.4 µM]
6 | O=C1[C@H]2[C@H]3[C@H](O)[C@H](O)C/C(=N/OC[C@@H](O)COCc4ccco4)[C@@H]3CC[C@@H]2C(=O)N1C1CCCCC1 | -51.1% [at 11.4 µM]
7 | CO[C@@H]1COC(=O)CC=C[C@@H](C)[C@@H]2C=C[C@H](O)[C@@H](COC(=O)C/C=C\[C@H]1C)O2 | -43.1% [at 11.4 µM]
8 | COC(=O)CN=C1OC(=O)N2C(=O)C3=C4C(C[C@H]5C(=O)N(c6ccccc6)C(=O)[C@H]5[C@H]4[C@@]12Cc1ccccc1)[C@H]1C(=O)N(c2ccccc2)C(=O)[C@H]1[C@H]3C (stereo not given in full) | -56.9%
9 | CC(C)Cn1c(N)c(C(=O)COC(=O)c2cc(C(F)(F)F)nc3c(C(F)(F)F)cccc23)c(=O)n(C)c1=O | -41.9%
10 | CO[C@H]1COC(=O)[C@H](C)COC(=O)[C@@H](Cc2ccccc2)NC(=O)C/C=C\[C@H]1C | -39.6% [at 11.4 µM]
11 | CC(C)=CCC/C(C)=C/CO/N=C1/C[C@@H](O)[C@@H](O)[C@@H]2[C@H]3C(=O)N(c4ccc(F)cc4F)C(=O)[C@@H]3CC[C@H]12 | -35.2% [at 11.4 µM]
12 | CCc1cc2c(nc1CC)CCN(CC/C(C)=N/OCC[C@@H]1C=C[C@H](OC(C)=O)[C@H](COC(C)=O)O1)C2 | -32.1% [at 11.4 µM]
13 | COC(=O)c1ccc(C23CC4(C2)[C@H](CN(C)[C@@H]4c2ccccc2)C3c2ccccc2)cc1 (stereo not given in full) | -59.7%
14 | CN1C[C@@H]2C(c3ccccc3)C3(c4ccc(C#N)cc4)CC2(C3)[C@H]1c1ccccc1 (stereo not given in full) | -56.9%
15 | O=C1[C@H]2[C@H]3[C@H](O)[C@H](O)C/C(=N/OC[C@@H](O)COCc4ccco4)[C@H]3CC[C@@H]2C(=O)N1C1CCCCC1 | -43.8% [at 11.4 µM]
16 | CO[C@H]1COC(=O)[C@@H](C)COC(=O)[C@@H](COCc2ccccc2)NC(=O)C/C=C\[C@H]1C | -40.1% [at 11.4 µM]
17 | C#CCCCO/N=C1/[C@H]2O[C@@H]2[C@@H](O)[C@H]2[C@H]1CCn1c(=O)n([C@@H](CC)c3ccccc3)c(=O)n12 | -55.5% [at 11.4 µM]
18 | O=C(N/N=C1/C[C@@H](O)[C@@H](O)[C@@H]2[C@H]3C(=O)N(c4ccc(F)cc4F)C(=O)[C@@H]3CC[C@@H]12)OCc1ccccc1 | -45.4% [at 11.4 µM]
19 | Cc1c(O)c(O)cc2c1oc1c3ccccc3oc(=O)c21 | -53.9%
20 | COC(=O)C/C=C\[C@@H](C)[C@@H](/C=N\OC[C@@H](C)[C@H](OCc1ccccc1)C(C)C)OC | -33% [at 11.4 µM]
21 | COC(=O)[C@@H]1C[C@H]2CC[C@H](O)C[C@H]2N1Cc1ccc(-c2ccccc2)cc1 | -46.3%
22 | COC(=O)[C@@H]1C[C@@]2(O)[C@H](O)[C@H](O)[C@H](O)C[C@H]2N1Cc1cc(OC)cc(OC)c1 | -39.3%
23 | CO[C@@H]1/C=C\CC(=O)N[C@@H](C)C(=O)OC[C@@H](OC)[C@H](C)/C=C\CC(=O)OC[C@H]1C | -36.7% [at 11.4 µM]
24 | CO[C@H]1COC(=O)C/C=C\[C@@H](C)[C@H](OC)COC(=O)CCC[C@@H]1C | -58.3% [at 11.4 µM]
25 | CCc1cc2c(nc1CC)CCN(CC/C(C)=N/OC[C@@H](O)COCc1ccco1)C2 | -38.2% [at 11.4 µM]
